Assay outcomes (PubChem)
Shown is part of a subset that was picked to be rich in hits.
Cycloheximide cs = Cycloheximide Counterscreen for Small Molecule Inhibitors of Shiga Toxin. cell reporter, cycloheximide protein synthesis inhibition counterscreen. max response, %. hit rate 12% among 300,000. AID 2314, 2010; in the data active = max response mostly above about 13%, no sharp cut-off; inactive = mostly below about 14%; also: read at 38.3 µM for the half of the compounds with a filed dose; 0% is about no effect
Shiga inhibitor = A qHTS for Small Molecule Inhibitors of Shiga Toxin | inhibition, % at 38.7 µM | hit rate 9.2% among 290,000 | AID 2315, 2010 | Vero cells, Shiga toxin protein synthesis inhibition reporter; in the data active = inhibition mostly above about 28%, no sharp cut-off; inactive = mostly below about 43%; also: 0% is about no effect
LmPK inh = qHTS Assay for Inhibitors of Leishmania Mexicana Pyruvate Kinase (LmPK); Q27686; purified LmPK, Kinase-Glo ATP luminescence, 1 h; Potency, µM (titrated, usually from 57.5 µM), inactives show top-dose activity change, negative = inhibition, hits mostly inhibitors; hit rate 0.37% among 290,000; AID 1721, 2009; also: potency is read from the fitted curve at half-maximal effect; % is scaled to controls: 0 for no effect and ±100 for the full control effect
Target sequence (Q27686 whole entry, looked up): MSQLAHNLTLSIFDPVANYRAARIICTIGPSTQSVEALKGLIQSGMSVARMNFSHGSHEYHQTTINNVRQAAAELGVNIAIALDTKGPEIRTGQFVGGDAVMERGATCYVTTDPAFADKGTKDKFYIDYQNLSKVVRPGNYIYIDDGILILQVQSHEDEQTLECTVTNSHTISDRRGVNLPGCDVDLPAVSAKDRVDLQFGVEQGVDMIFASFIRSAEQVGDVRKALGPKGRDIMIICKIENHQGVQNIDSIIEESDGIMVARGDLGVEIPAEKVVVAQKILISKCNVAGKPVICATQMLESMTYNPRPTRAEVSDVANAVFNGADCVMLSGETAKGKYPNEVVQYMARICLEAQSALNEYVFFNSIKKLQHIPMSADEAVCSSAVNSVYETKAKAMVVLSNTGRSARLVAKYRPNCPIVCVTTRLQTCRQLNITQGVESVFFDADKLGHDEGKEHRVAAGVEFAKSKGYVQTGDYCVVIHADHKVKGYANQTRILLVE
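0.1 nM LmPK, 0.5 mM PEP, 0.1 mM ADP; 50 mM imidazole pH 7.2, 7 mM MgCl2, 50 mM KCl; 1 h RT. Kinase-Glo luminescence readout, normalized to no-enzyme (full inhibition) and uninhibited wells.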
RE007 growth inh = qHTS Assay for Inhibitors of the HIV-1 protein Vpr | S. pombe RE007 Vpr strain, BacTiter-Glo ATP luminescence, 24 h | Potency, µM (doses to about 92.2 µM), for inactives: top-dose activity change, negative = less growth, most hits filed as inhibitors | hit rate 0.21% among 360,000 | AID 651644, 2012; active = well fitted falling curve with a large enough effect; inconclusive = small, poorly fitted or top-dose-only effect; inactive = no such curve, though single readings can be large or run the other way; also: potency is read from the fitted curve at half-maximal effect; % is scaled to controls: 0 for no effect and ±100 for the full control effect; nearly all actives have a fitted effect of over 50% in size
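Fission yeast strain RE007, carrying one chromosomally integrated HIV-1 vpr copy, was seeded at OD 0.01 in PMG+AL medium with 23 nL pinned compound. After 24 h at 30 °C and 99% humidity, viability was read by BacTiter-Glo luminescence.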
FBPA Giardia inh = qHTS Assay for Inhibitors of Fructose-1,6-bisphosphate Aldolase from Giardia Lamblia; A8B2U2; hit rate 0.71% among 290,000; purified Giardia FBPA; Potency, µM (highest dose often 59.6 µM), without a hit: top-dose activity, negative = inhibition, usual class: inhibitors; AID 2451, 2010; also: potency is read from the fitted curve at half-maximal effect; % is scaled to controls: 0 for no effect and ±100 for the full control effect; nearly all actives have a fitted effect of over 55% in size
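Giardia FBPA (40 nM reagent) was preincubated 10 min at RT with compound (up to 57.5 uM final), then substrate plus GAPDH/TPI/NAD/arsenate coupling system with diaphorase/resazurin was added; resorufin fluorescence (525/598 nm) was read after 20 min.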
Tb PYK inh = qHTS of Trypanosoma Brucei Inhibitors. TbPYK enzyme, Kinase-Glo Plus ATP luminescence, 45 min. Potency, µM (top dose mostly 76.8 µM), for the others: top-dose activity, negative = inhibition, most hits filed as inhibitors. hit rate 0.12% among 410,000. AID 624173, 2012; also: potency is read from the fitted curve at half-maximal effect; % is scaled to controls: 0 for no effect and ±100 for the full control effect; nearly all actives have a fitted effect of over 50% in size
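Luminescence from Kinase-Glo Plus, added after a 45-minute room-temperature reaction, served as the end-point read-out. The enzyme and substrate were preincubated with compound before ADP (130 uM final) initiated turnover. Concentration-effect curves came from normalized qHTS data.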
* hit, by the source's call; ? = inconclusive; · = no result shown; [ ] = remark or other dose. Unless noted, calls follow the shape of the dose curve; as a rule, active = well fitted curve in the direction sought with a large enough effect; inconclusive = small, poorly fitted or top-dose-only effect, or another doubt; inactive = no such curve, though single readings can be large; an effect the other way counts as inactive or inconclusive.

SMILES	Cycloheximide cs	Shiga inhibitor	LmPK inh	RE007 growth inh	FBPA Giardia inh	Tb PYK inh
N#Cc1ccccc1NC(=O)Nc1ccc(Cl)cc1	8	31	-10%	-4%	9%	5%
COc1ccc(NC(=S)NC(=NS(=O)(=O)c2ccc(Cl)cc2)c2ccccc2)cc1	·	·	·	-5%	·	1%
O=C(Nc1ccccc1[N+](=O)[O-])c1csnn1	·	·	·	·	·	-10%
Oc1ccc(-c2n[nH]c(=S)n2Cc2ccccc2)cc1	0	-12	8.9µM*	14%	-5%	?
O=C1CC(N2CCC(c3nc4ccccc4o3)CC2)C(=O)N1c1ccc(Cl)c(C(F)(F)F)c1 (configuration not stated)	3	7	0%	28µM*	-3%	-3%
O=C(NCc1ccon1)C1CCC(=O)N(CCc2cccc(F)c2)C1 (configuration not stated)	-1	-9	1%	-1%	-2%	-1%
CCc1cc2c(=O)[nH]c(-c3ccncc3)nc2s1	3	-9	-5%	2%	-7%	-21%
Cc1cc(C)cc(N2C(=O)CC(Sc3nnnn3-c3ccccc3)C2=O)c1 (configuration not stated)	18	2	-5%	-17%	·	-15%
COc1ccc(NCC(=O)Nc2cccc(C(F)(F)F)c2)cc1S(=O)(=O)N1CCOCC1	·	·	·	-10%	·	3%
Cc1cc(-c2nc3ccccc3[nH]2)ccc1N	24	144*	16µM*	?	-3%	-12%
CCCCC[C@H](C)N1C[C@H](COCc2ccccc2)Oc2cc(N3CC[C@@H](N(C)C)C3)ccc2S1(=O)=O	·	·	·	24%	·	2%
Cc1ccc2nc(N/N=C/c3ccco3)cc(C)c2c1	51*	72*	-3%	-11%	-13%	-5%
CC1(CC(=O)N/N=C/c2ccc(-c3ccc(Cl)cc3)o2)OCCO1	15*	13	-1%	10%	-2%	-4%
COc1cccc(CN=C2Nc3ccccc3CS2)c1	54*	77*	-9%	3%	-2%	0%
Cc1ccc(S(=O)(=O)c2nc(S(C)(=O)=O)sc2NCc2ccccc2)cc1	·	·	·	·	·	7%
CCN1CCN(C(=O)c2cc(COc3c(C)cccc3C)on2)CC1	19*	5	0%	6%	6%	-15%
COc1cc(OC)cc(C(=O)Nc2cc(-c3nc4ccccc4[nH]3)ccc2C)c1	·	·	·	·	·	7%
O=C(Nc1ccccc1Cl)Nc1ccccc1Cl	21*	32	2%	-7%	0%	0%
COc1ccc(C(=O)N/C(=C\c2cn(S(=O)(=O)N(C)C)c3ccccc23)C(=O)N2CCCC2)cc1	·	·	·	-9%	·	2%
C[C@@H]1CNC(=O)c2c(C(=O)N[C@H](C)c3ccccc3)ncn21	·	·	·	10%	·	3%
COc1ccc2ccccc2c1/C=N/NC(=O)c1cccc([N+](=O)[O-])c1	3	3	5%	-7%	0%	-4%
O=[N+]([O-])c1cc([N+](=O)[O-])c2nonc2c1Nc1ccccc1O	16*	73*	7%	-16%	-8%	-1%
CCN1C(=O)C(O)(CC(=O)/C=C/C=C/c2ccccc2)c2ccccc21 (configuration not stated)	2	-8	3%	-4%	-2%	-13%
COc1cc(N2C(=O)C=CC2=O)c(OC)cc1Cl	22	4	14µM*	40µM*	?	?
CCc1cc2c(=O)[nH]c(N3CCOCC3)nc2s1	22*	34*	-5%	3%	9%	1%
SMILES	Cycloheximide cs	Shiga inhibitor	LmPK inh	RE007 growth inh	FBPA Giardia inh	Tb PYK inh
c1ccc(CN2CCC3CC2c2cc(N4CCCCC4)ccc23)cc1 (configuration not stated)	·	·	·	6%	·	-1%
CCOc1ccc(-n2c(=O)c3c(C)c(C)sc3n(CC(=O)C(C)(C)C)c2=O)cc1	·	·	·	·	·	-1%
CCN1C(=O)/C(=C\N(C(C)=O)c2ccccc2)OC1=S	32*	31*	1%	1%	2%	-7%
CN(C)S(=O)(=O)N1C(=O)c2ccccc2C1=O	-2	-1	28µM*	3%	-2%	0%
Cc1ccc(OCC(=O)Nc2ccc3nn(-c4ccc(C)cc4)nc3c2)cc1	·	·	·	·	·	-5%
Cc1ccc(C(=O)NCCc2ccc(F)cc2)s1	59*	58*	1%	15%	-1%	2%
Cc1ccc(OCCOCCN2CCN(C)CC2)c([N+](=O)[O-])c1	2	2	-12%	9%	?	-12%
O=S(=O)(NCC(c1cccs1)S(=O)(=O)c1ccccc1)c1ccccc1 (configuration not stated)	·	·	·	·	·	3%
Cc1[nH][nH]c(=O)c1N=Nc1ccc(Br)c(Cl)c1	·	·	·	-12%	·	-5%
Cc1cc(C)c(NC(=O)/C=C\C(=O)O)c([N+](=O)[O-])c1	1	-2	2%	32µM*	14%	-13%
O=C(Nc1csc([N+](=O)[O-])c1)Nc1ccccc1Cl	36*	54*	-5%	-12%	-9%	-1%
O=C(O)c1cccc(-c2nc3ccccc3[nH]2)c1	27*	32*	-27%	-18%	-5%	-14%
O=C(CSc1nnc(COc2ccccc2Cl)o1)NC(=O)NCc1ccco1	2	15	6%	-2%	-14%	-7%
COc1ccc2ccccc2c1/C=N/Nc1ccc(Cl)c(C(=O)O)c1	15	56*	14%	-25%	?	-15%
Cc1cc(C)c2nc(N(CCN(C)C)C(=O)c3ccc(S(=O)(=O)N(C)CC4CCCO4)cc3)sc2c1 (configuration not stated)	22*	58	2%	1%	?	-8%
O=C(Nc1ncc([N+](=O)[O-])s1)c1ccco1	37*	68*	?	?	·	-13%
Cc1nnsc1C(=O)Nc1ccc(S(=O)(=O)N2CCCCC2)cc1	-2	-6	3%	0%	1%	-1%
Cc1ccc(-c2cc(C(=O)N/N=C/c3ccc([N+](=O)[O-])o3)c3ccccc3n2)o1	32*	80*	-5%	-16%	·	-12%
CCCc1c(-c2cccc(Br)c2)ncn1Cc1ccccc1OC	·	·	·	-19%	·	3%
COc1cc(/C=N/NC(=O)C2=NNC(=O)C2C)ccc1O (configuration not stated)	27*	48	4%	1%	-20%	0%
COc1ccc(C)cc1NC(=O)CC(=O)Nc1ccc2nc3n(c(=O)c2c1)CCCCC3	·	·	·	·	·	3%
Cc1cc(S(=O)(=O)NCc2ccccc2)ccc1OCC(=O)N1CCCC1	-3	-28	-5%	1%	·	-5%
COc1ccc(CCNC(=O)CN2CCN(c3cccc(C(F)(F)F)c3)CC2)cc1	-4	-18	-8%	11%[3.69 µM]	-4%	·
